Assay outcomes from PubChem BioAssay.
Most compounds without a hit are left out; they make up all but 4% or so of the library.
EWS-Fli inh: inhibitors of EWS/Fli oncoprotein transcriptional activity. 350,000 tested, 0.67% active. inhibition, % at 12.6 µM. A673 NR0B1-luciferase reporter, viability-normalised;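 active = mean inhibition of at least 50% after viability correction, with every replicate also passing that limit; inconclusive = mean reaches 50% but only one of two replicates passes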;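 note: firefly luciferase signal divided by Alamar Blue viability fluorescence both relative to DMSO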
Wnt bcat act: Wnt/beta-catenin pathway activation; Wnt/beta-catenin reporter cell assay, activator, plate reader; activation, % at 9.35 µM; 300,000 tested, 1.2% active; in the data active = activation above about 30%, passing the limit was not always enough; inconclusive = no clear call, values can overlap the other calls;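 note: 0% = neutral control wells and 100% = positive control wells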
PAX8 reporter: inhibitors of PAX8 transcriptional activity in RMG-I cells. 360,000 tested, 1.2% active. RMG-I TPO-luciferase reporter, SteadyGlo, 24 h. AID 652154. inhibition, % at 12.6 µM;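 active = mean replicate inhibition at least 60% with every replicate also reaching 60%; inconclusive = only one of the two criteria is met; inactive = mean below 60% and not all replicates reaching 60%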;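 note: luciferase light reporting Pax8 driven TPO promoter activity; plate controls were median of neutral control wells for no effect and mitoxantrone controls for full effect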
esBAF inh: blocks esBAF chromatin remodeling in mouse ES cells; Bmi1-luciferase knock-in reporter, 24 h; 100% = twice the neutral-well signal; reporter increase, % at 12.5 µM; 350,000 tested, 2% active; AID 602393; in the data active = activation above about 40%; inconclusive = no clear call, values can overlap the other calls;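 note: 0% = median of the plate's neutral control wells and 100% = double that signal; a rise in the Bmi1 reporter signal indicates esBAF inhibition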
MITF TRPM1 inh: MITF TRPM1 promoter inhibition in SK-MEL-5 cells; inhibition, % at 12.5 µM; SK-MEL-5 TRPM1 promoter luciferase, 24 h; 330,000 tested, 0.83% active; AID 488899;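 active = mean inhibition across replicates of 60% or more, whatever share of single replicates reaches that level; inconclusive = some that reach 60%, reason not given; inactive = mean inhibition across replicates below 60%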
MITF TRPM1 HTS: activators of MITF-driven TRPM1 promoter activity in SK-MEL-5 cells. activation, % at 12.5 µM. 300,000 tested, 0.75% active. SK-MEL-5 TRPM1-promoter luciferase, 24 h; % of positive control, neutral wells = 0;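 active = mean activation of at least 80% with every replicate also reaching 80%; inconclusive = mean reaches 80% but some replicate falls short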;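 note: 0% = neutral control wells and 100% = parthenolide positive control wells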
* = called active by the depositor; ? = inconclusive; / = not tested or not shown.

SMILES	EWS-Fli inh	Wnt bcat act	PAX8 reporter	esBAF inh	MITF TRPM1 inh	MITF TRPM1 HTS
COc1ccccc1OCc1cc(C(=O)N2CCN(C)C(c3ccccc3)C2)no1 (stereo not drawn)	-76.9	41.5*	/	/	-40.4	26.1
CN(C)C(=O)C[C@@H]1C[C@H]2c3cc(NC(=O)NC4CCCC4)ccc3O[C@H]2[C@H](CO)O1	3.9	/	0.2	1.6	/	/
O=C(/C=C/c1ccc(F)cc1)N1CCc2ccccc2C1	-67.7	8.9	-130.8	47.8*	-51.2	49.6
Cc1ccc(C(=O)c2cnc3cc4c(cc3c2S(=O)(=O)c2ccccc2)OCCO4)cc1	-5.8	0.6	-15.9	117.7*	-28.1	30.0
O=C(N/N=C/C=C\c1ccccc1[N+](=O)[O-])c1ccncc1	15.7	-0.2	7.5	-9.8	11.8	-11.1
N#Cc1ccc(-c2ccc(C3[C@H]4CNC[C@@H]3N4C(=O)NC3CCCCC3)cc2)cc1 (stereo partly drawn)	4.7	/	72.9*	/	/	/
COc1ccc(-c2ccc3c(c2)[C@@H]2[C@@H](CCN2C(=O)c2ccc(F)cc2)[C@@H](CO)N3C)cc1	4.0	/	-0.7	2.9	/	/
O=CN(/C=C1\Sc2ccccc2C1=O)Cc1ccccc1	/	8.2	-21.8	51.5*	-15.2	11.4
N/C(=N\OC(=O)c1ccc(F)cc1)c1ccc(Br)cc1	-62.3	44.2*	-63.7	56.2*	-61.1	65.6
CC(C)C#Cc1ccc2c(c1)O[C@@H](CN(C)S(=O)(=O)c1cn(C)cn1)[C@H](C)CN([C@H](C)CO)S2(=O)=O	8.0	/	-25.0	6.9	/	/
C[C@H](CO)N1C[C@H](C)[C@@H](CN(C)Cc2ccc(-c3ccccc3)cc2)Oc2ccc(NC(=O)Cc3cn(C)c4ccccc34)cc2C1=O	1.5	/	/	-1.9	/	/
CCCCn1c(N)c(N(CC(C)C)C(=O)c2cc(-c3ccc(F)cc3)nc3ccccc23)c(=O)[nH]c1=O	15.4	-2.7	-4.6	5.5	17.4	-17.5
O=C(CCS(=O)(=O)c1ccccc1)Nc1nncs1	-27.3	7.5	67.5*	1.2	1.4	1.2
C#Cc1ccc([C@@H]2C=C(C(=O)N3CCCCCCC3)O[C@H](OCCCCO)C2)cc1	-17.1	/	-2.1	/	/	/
O=C(c1cccc([N+](=O)[O-])c1)N1CCN(c2cccc(Cl)c2)CC1	/	/	38.1	/	0.8	3.2
CC(=O)NC(CSC(CC(=O)c1ccco1)c1ccc(C)cc1)C(=O)O (stereo not drawn)	-22.3	9.3	-49.8	42.7*	-36.3	38.7
COc1ccc(-c2ccc3c(n2)CCCN3Cc2ccccc2C(F)(F)F)cc1	-128.4	38.0*	-167.8	/	/	/
Cc1nc(CN(C)c2ncnc3ccc(-c4ccc5c(c4)OCO5)cc23)cs1	37.3	-2.6	65.8*	43.2*	/	/
C[C@H]1CN([C@@H](C)CO)C(=O)Cc2cc(NC(=O)Nc3ccccc3)ccc2O[C@H]1CN(C)Cc1ccc(Oc2ccccc2)cc1	3.0	/	9.7	1.3	/	/
Cc1ccc(/C=N/Nc2ccccn2)s1	-108.7	19.4	-184.8	57.5*	-101.0	103.7*
O=C([O-])c1ccccc1-[n+]1c(-c2ccccc2)cc(-c2ccccc2)cc1-c1ccccc1	-1.7	-1.2	85.2*	-2.1	4.4	-2.5
O=C(NC1CCCCC1)[C@H]1[C@H](CO)[C@H]2Cn3c(cccc3=O)[C@@H]1N2CC1CCCC1	13.5	/	/	/	/	/
C[C@@H]1CN([C@H](C)CO)C(=O)c2cc(C#Cc3ccccc3F)cnc2O[C@H]1CN(C)C(=O)C1CCOCC1	1.3	/	-11.0	-1.1	/	/
CCC(=O)N(C)/C=C1\Sc2ccccc2C1=O	/	/	/	/	9.7	-9.4
CCn1c(SCc2nc3ccccc3s2)nnc1-c1cccs1	/	/	/	50.4*	-31.5	24.1
SMILES	EWS-Fli inh	Wnt bcat act	PAX8 reporter	esBAF inh	MITF TRPM1 inh	MITF TRPM1 HTS
COc1cccc(S(=O)(=O)N(C)C[C@@H]2OCc3cnnn3CCCC(=O)N([C@H](C)CO)C[C@H]2C)c1	4.2	-0.4	6.5	-2.9	/	/
O=C(Cc1ccccn1)N[C@@H]1CC[C@@H](CCn2cc(-c3ccccc3)nn2)O[C@H]1CO	3.1	/	99.2*	-7.5	/	/
O=C(c1ccc(F)cc1)c1ccc(N2CCCC2)cc1	/	5.1	/	65.3*	-51.0	54.5
O=C(Nc1cccnc1)OCc1ccccc1	-58.0	-0.3	5.5	30.9	-8.2	/
NC1=NC[C@H](c2ccccc2)N1CCc1cc(C(F)(F)F)cc(C(F)(F)F)c1	61.3*	-11.4	-6.2	-12.4	33.9	-34.3
Cc1occc1C(=O)N/N=C/c1ccccc1[N+](=O)[O-]	-89.3	44.0*	-117.4	/	-40.1	/
COc1cccc(-c2ccc3c(c2)[C@H]2[C@H](CCN2C(=O)c2ccc(F)cc2)[C@H](CO)N3)c1	14.7	/	14.8	4.3	/	/
CCN1[C@H](C(=O)NCCCN(C)C)[C@@H](CO)[C@@H]2Cn3c(ccc(-c4ccccc4OC)c3=O)[C@@H]21	-13.1	/	-10.0	/	/	/
c1ccc(-c2nc(-c3ccc(-c4ccon4)s3)no2)cc1	-91.1	35.8*	-99.0	53.4*	-70.6	74.4
O=C(Nc1ccccc1)c1cccc2c(-c3cccnc3)coc12	-80.3	-1.2	1.2	55.3*	/	/
CC(=O)N(C)C[C@@H]1Oc2cc(C#CCN(C)C)ccc2S(=O)(=O)N([C@@H](C)CO)C[C@H]1C	-4.8	/	/	-0.8	/	/
Cc1ccc(S(=O)(=O)N(C)C[C@@H]2OCCCC[C@H](C)Oc3ccc(NC(=O)NC4CCCCC4)cc3C(=O)N([C@H](C)CO)C[C@@H]2C)cc1	10.6	/	51.2	1.9	/	/
CCC(C)c1ccc(NC(=O)Nc2cccnc2)cc1 (stereo not drawn)	-92.3	19.7	/	60.7*	-107.9	111.1*
O=C(NCc1ccccc1)c1cc(=O)c2ccccc2o1	0.8	/	15.1	/	8.5	-3.0
Fc1ccccc1Cn1nnc2c(NCCc3ccccn3)ncnc21	/	/	/	47.7*	-9.7	16.8
C[C@@H]1CCCCO[C@H](CN(C)C(=O)c2ccncc2)[C@H](C)CN([C@@H](C)CO)C(=O)c2cc(NC(=O)C3CCCCC3)ccc2O1	2.5	/	-3.9	2.3	/	/
